Laboratory results from PubChem BioAssay (EPA / NIEHS).
Activity calls are given as the source filed them. Rule for the calls: active = hit-call score of the fitted dose curve at least 0.9, where 1 is the maximum; inactive = score below 0.9.

Experiments:
[1] = read-out: urokinase plasminogen activator (uPA), PLAU (gene 5328); experiment: BSK_KF3CT_uPA: BioMAP Diversity Plus: KF3CT Assay for urokinase plasminogen activator (uPA) Biomarker Activity (AID 2283075); settings: primary human keratinocytes with fibroblasts; actives raise or lower the signal
How it was run: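 ELISA readout of uPA, analyzed for signal gain or loss relative to DMSO, from a human primary keratinocyte–foreskin fibroblast co-culture measured 24 h after chemical treatment.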

CD40, CD40 (gene 958) [2] = experiment: BSK_LPS_CD40: BioMAP Diversity Plus: LPS Assay for CD40 Biomarker Activity (AID 2283076); settings: primary human HUVEC with PBMC; actives raise or lower the signal
How it was run: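 Primary human umbilical vein endothelial cells co-cultured with peripheral blood mononuclear cells, LPS-stimulated, were dosed with chemical and read 24 h later. CD40 levels were measured by ELISA and fitted bidirectionally against DMSO as negative control and baseline.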

[3] = read-out: E-selectin (Homo sapiens) (UniProt P16581); experiment: BSK_LPS_Eselectin: BioMAP Diversity Plus: LPS Assay for Eselectin Biomarker Activity (AID 2283077); settings: primary human HUVEC with PBMC; actives raise or lower the signal
How it was run: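 Human umbilical vein endothelial cells co-cultured with peripheral blood mononuclear cells under LPS stimulation; E-selectin measured by ELISA 24 h after chemical dosing. Activity fitted bidirectionally against DMSO as negative control and baseline.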

[4] = read-out: Interleukin-8 (IL8), CXCL8 (gene 3576); experiment: BSK_LPS_IL8: BioMAP Diversity Plus: LPS Assay for Interleukin-8 (IL8) Biomarker Activity (AID 2283078); settings: primary human HUVEC with PBMC; actives raise or lower the signal
How it was run: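 Human umbilical vein endothelial cells co-cultured with PBMC were stimulated with LPS; IL-8 levels were measured by ELISA 24 h after chemical dosing. Activity was fitted bidirectionally against DMSO as negative control and baseline.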

[5] = BSK_LPS_SRB: Viability Assessment in the BioMAP Diversity Plus: LPS Assay (AID 2283079); settings: primary human HUVEC with PBMC;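 note: total protein by sulforhodamine B absorbance as a cytotoxicity measure; measured one day after compound addition; fitted in both directions against DMSO so loss or gain of signal counts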
How it was run: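 Human umbilical vein endothelial cells co-cultured with PBMC (LPS system) were dosed for 24 h. Total protein was stained with 0.1% sulforhodamine B after 10% TCA fixation, read at 560 nm, and fitted bidirectionally against DMSO baseline.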

[6] = read-out: Interleukin-1 alpha (IL1a), IL1A (gene 3552); experiment: BSK_LPS_IL1a: BioMAP Diversity Plus: LPS Assay for Interleukin-1 alpha (IL1a) Biomarker Activity (AID 2283080); settings: primary human HUVEC with PBMC; actives raise or lower the signal
How it was run: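 Human umbilical vein endothelial cells co-cultured with peripheral blood mononuclear cells were LPS-stimulated and exposed to test chemicals for 24 h. IL-1 alpha was quantified by ELISA, with bidirectional curve fitting against DMSO as the negative control and baseline.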

[7] = read-out: Monocyte Chemoattractant Protein-1 (MCP1), CCL2 (gene 6347); experiment: BSK_LPS_MCP1: BioMAP Diversity Plus: LPS Assay for Monocyte Chemoattractant Protein-1 (MCP1) Biomarker Activity (AID 2283081); settings: primary human HUVEC with PBMC; actives raise or lower the signal;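 for AC50: secreted MCP-1 protein quantified by ELISA in culture supernatant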
How it was run: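 HUVEC plus PBMC co-culture (human primary cells, LPS system) exposed to test chemical for 24 h; MCP-1 measured by ELISA. Bidirectional curve fitting against DMSO baseline; parallel SRB total-protein staining flags overt cytotoxicity.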

[8] = BSK_LPS_PGE2: BioMAP Diversity Plus: LPS Assay for Prostaglandin E2 (PGE2) Biomarker Activity (AID 2283082); settings: primary human HUVEC with PBMC; actives raise or lower the signal;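 for AC50: secreted prostaglandin E2 measured by ELISA in LPS-stimulated co-culture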
How it was run: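 HUVEC plus PBMC co-culture stimulated with LPS; secreted PGE2 quantified by ELISA 24 h after chemical dosing. Activity fitted bidirectionally against DMSO as negative control and baseline; parallel SRB total-protein staining served as cytotoxicity check.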

[9] = read-out: Macrophage colony-stimulating factor (MCSF), CSF1 (gene 1435); experiment: BSK_LPS_MCSF: BioMAP Diversity Plus: LPS Assay for Macrophage colony-stimulating factor (MCSF) Biomarker Activity (AID 2283083); settings: primary human HUVEC with PBMC; actives raise or lower the signal
How it was run: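 Human umbilical vein endothelial cells co-cultured with peripheral blood mononuclear cells were exposed to compound for 24 h. M-CSF levels were measured by ELISA, and bidirectional curve fitting used DMSO as the negative control and baseline.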

[10] = read-out: Tissue Factor, F3 (gene 2152); experiment: BSK_LPS_TissueFactor: BioMAP Diversity Plus: LPS Assay for Tissue Factor Biomarker Activity (AID 2283084); settings: primary human HUVEC with PBMC; actives raise or lower the signal
How it was run: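 Human umbilical vein endothelial cells co-cultured with peripheral blood mononuclear cells were dosed and stimulated with LPS. Cell-surface CD142 was quantified by ELISA at 24 h. Activity was fitted bidirectionally against DMSO baseline.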

[11] = read-out: Tumor necrosis factor (Homo sapiens) (UniProt P01375); experiment: BSK_LPS_TNFa: BioMAP Diversity Plus: LPS Assay for Tumour Necrosis Factor alpha (TNFa) Biomarker Activity (AID 2283085); settings: primary human HUVEC with PBMC; actives raise or lower the signal
How it was run: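 Human umbilical vein endothelial cells co-cultured with PBMC were exposed to test chemical and TNFa measured by ELISA 24 h after dosing. Bidirectional curve fitting was done relative to DMSO as negative control and baseline.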

[12] = read-out: Vascular cell adhesion molecule 1 (VCAM1), VCAM1 (gene 7412); experiment: BSK_LPS_VCAM1: BioMAP Diversity Plus: LPS Assay for Vascular cell adhesion molecule 1 (VCAM1) Biomarker Activity (AID 2283086); settings: primary human HUVEC with PBMC; actives raise or lower the signal
How it was run: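 Human umbilical vein endothelial cells co-cultured with peripheral blood mononuclear cells under LPS stimulation were exposed to test chemical for 24 h. VCAM-1 levels were then measured by ELISA, with bidirectional curve fitting relative to DMSO as negative control and baseline.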

CD38, CD38 (gene 952) = experiment: BSK_SAg_CD38: BioMAP Diversity Plus: SAg Assay for CD38 Biomarker Activity (AID 2283087); settings: primary human HUVEC with PBMC; actives raise or lower the signal
How it was run: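 Fluorescence ELISA of cell-surface CD38 served as the read-out, with either increase or decrease fitted against DMSO controls. Cells were a human umbilical vein endothelium plus PBMC co-culture under SEB/TSST-1 stimulation, measured 24 h after dosing.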

CD40, CD40 (gene 958) [13] = experiment: BSK_SAg_CD40: BioMAP Diversity Plus: SAg Assay for CD40 Biomarker Activity (AID 2283088); settings: primary human HUVEC with PBMC; actives raise or lower the signal
How it was run: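 Human umbilical vein endothelial cells co-cultured with PBMC; CD40 levels measured by ELISA with fluorescence read-out 24 h after chemical dosing. Gain or loss of signal fitted bidirectionally against DMSO baseline.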

CD69, CD69 (gene 969) = experiment: BSK_SAg_CD69: BioMAP Diversity Plus: SAg Assay for CD69 Biomarker Activity (AID 2283089); settings: primary human HUVEC with PBMC; actives raise or lower the signal;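 for AC50: cell surface CD69 protein quantified by ELISA with fluorescence detection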
How it was run: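 ELISA, fluorescence read-out: CD69 on human umbilical vein endothelial cell + PBMC co-culture, 24 h post-dosing. Gain or loss of signal fitted bidirectionally against DMSO baseline.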

[14] = read-out: Monocyte Chemoattractant Protein-1 (MCP1), CCL2 (gene 6347); experiment: BSK_SAg_MCP1: BioMAP Diversity Plus: SAg Assay for Monocyte Chemoattractant Protein-1 (MCP1) Biomarker Activity (AID 2283090); settings: primary human HUVEC with PBMC; actives raise or lower the signal
How it was run: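 MCP-1 levels in the endothelial–PBMC SAg co-culture were quantified by ELISA at 24 h post-dosing; both increases and decreases versus DMSO scored. Cytotoxicity monitored by SRB total protein in parallel cultures.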

[15] = read-out: E-selectin (Homo sapiens) (UniProt P16581); experiment: BSK_SAg_Eselectin: BioMAP Diversity Plus: SAg Assay for Eselectin Biomarker Activity (AID 2283091); settings: primary human HUVEC with PBMC; actives raise or lower the signal
How it was run: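 HUVEC co-cultured with PBMC, compound dosed then read at 24 h; E-selectin measured by ELISA. Activity fitted bidirectionally against DMSO as negative control and baseline.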

[16] = read-out: Monokine induced gamma interferon (MIG), CXCL9 (gene 4283); experiment: BSK_SAg_MIG: BioMAP Diversity Plus: SAg Assay for Monokine induced gamma interferon (MIG) Biomarker Activity (AID 2283092); settings: primary human HUVEC with PBMC; actives raise or lower the signal
How it was run: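 ELISA readout of MIG/CXCL9; primary human umbilical vein endothelial cells co-cultured with peripheral blood mononuclear cells; 24 h post-dose; gain/loss fit vs DMSO baseline.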

[17] = BSK_SAg_PBMCCytotoxicity: PBMC Cytotoxicity Assessment in the BioMAP Diversity Plus: SAg Assay (AID 2283093); settings: primary human HUVEC with PBMC;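 note: PBMC viability measured as Alamar Blue reduction fluorescence at 546/580 nm; fitted both ways against DMSO so a hit may be loss or gain of signal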;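 for AC50: PBMC superantigen activated with SEB plus TSST-1 one hour after compound addition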
How it was run: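 Compound added to 75,000 PBMC/well for 1 h; SEB and TSST-1 then added at 20 ng/mL final each; 90 h incubation; Alamar Blue 6 h; read 546/580 nm ex/em. Activity fitted bidirectionally relative to DMSO baseline.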

[18] = read-out: Interleukin-8 (IL8), CXCL8 (gene 3576); experiment: BSK_SAg_IL8: BioMAP Diversity Plus: SAg Assay for Interleukin-8 (IL8) Biomarker Activity (AID 2283094); settings: primary human HUVEC with PBMC; actives raise or lower the signal
How it was run: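 Human umbilical vein endothelial cells co-cultured with peripheral blood mononuclear cells; IL-8 measured by ELISA 24 h after chemical dosing. Bidirectional concentration-response fitting used DMSO as negative control and activity baseline.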

Measured: AC50

Chain of E-selectin (Homo sapiens) (P16581 whole entry, looked up): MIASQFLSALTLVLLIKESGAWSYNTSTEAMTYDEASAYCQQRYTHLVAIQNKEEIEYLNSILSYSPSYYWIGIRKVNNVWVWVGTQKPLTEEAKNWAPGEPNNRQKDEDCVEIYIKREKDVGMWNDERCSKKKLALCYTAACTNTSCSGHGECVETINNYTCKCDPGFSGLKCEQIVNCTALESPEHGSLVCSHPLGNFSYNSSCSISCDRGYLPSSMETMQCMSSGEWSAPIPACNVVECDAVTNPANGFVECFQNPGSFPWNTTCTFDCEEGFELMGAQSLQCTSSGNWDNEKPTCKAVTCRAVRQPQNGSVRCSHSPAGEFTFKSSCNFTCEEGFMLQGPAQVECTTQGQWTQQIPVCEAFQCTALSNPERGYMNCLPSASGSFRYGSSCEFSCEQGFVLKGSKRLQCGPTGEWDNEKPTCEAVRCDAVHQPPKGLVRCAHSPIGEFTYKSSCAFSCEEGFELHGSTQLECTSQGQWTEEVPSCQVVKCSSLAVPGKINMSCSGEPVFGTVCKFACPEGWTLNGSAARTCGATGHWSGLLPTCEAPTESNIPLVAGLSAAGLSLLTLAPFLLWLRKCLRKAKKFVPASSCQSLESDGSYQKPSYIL
Chain of Tumor necrosis factor (Homo sapiens) (P01375 whole entry, looked up): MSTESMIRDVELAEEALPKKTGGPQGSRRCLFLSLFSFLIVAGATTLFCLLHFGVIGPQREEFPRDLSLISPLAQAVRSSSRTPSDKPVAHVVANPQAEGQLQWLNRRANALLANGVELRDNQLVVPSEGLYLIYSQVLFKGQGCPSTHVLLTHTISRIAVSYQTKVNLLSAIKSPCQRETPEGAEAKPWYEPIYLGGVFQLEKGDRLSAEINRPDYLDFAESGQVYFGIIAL

CC[C@H]1OC(=O)[C@H](C)[C@@H](O[C@H]2C[C@@](C)(OC)[C@@H](O)[C@H](C)O2)[C@H](C)[C@@H](O[C@@H]2O[C@H](C)C[C@H](N(C)C)[C@H]2O)[C@](C)(O)C[C@@H](C)C(=O)[C@H](C)[C@@H](O)[C@]1(C)O
inactive: all assays above

CC(C)c1cccc(C(C)C)c1N1C(=O)c2ccc(O)cc2C1=O
active: [1] 36.7 µM | CD40, CD40 (gene 958) [2] 8.13 µM | [3] 18.9 µM | [5] 17.4 µM | [7] 34.8 µM | [9] 9.36 µM | [12] 10.1 µM | CD38, CD38 (gene 952) 13.6 µM | CD40, CD40 (gene 958) [13] 18.9 µM | CD69, CD69 (gene 969) 19.1 µM | [14] 37.1 µM | [15] 30.9 µM | [16] 32 µM
inactive: [4] | [6] | [8] | [10] | [11] | [17] | [18]

CN(C)c1ccc(Cc2ccc(N(C)C)cc2)cc1
active: [4] 20 µM | [8] 5.6 µM
inactive: all other assays above

CCOC(=O)COc1ccc2c(c1)CC(NCC(O)c1cccc(Cl)c1)CC2 (centres undefined)
inactive: [1] | [3] | [10] | [11] | [15] | [16]
active: CD40, CD40 (gene 958) [2] 29 µM | [4] 27.4 µM | [5] 28.4 µM | [6] 18.3 µM | [7] 29.2 µM | [8] 27.6 µM | [9] 34.5 µM | [12] 31.3 µM | CD38, CD38 (gene 952) 29.2 µM | CD40, CD40 (gene 958) [13] 28.8 µM | CD69, CD69 (gene 969) 18.3 µM | [14] 27.7 µM | [17] 27.2 µM | [18] 18.3 µM

O=C1OC(=O)C2C3C=CC(C3)C12 (centres undefined)
inactive: all assays above

O=C1CCC(N2C(=O)c3ccccc3C2=O)C(=O)N1 (centres undefined)
not listed: CD38, CD38 (gene 952)
inactive: all other assays above
